TRHR agonist-1: activates the human TRH receptor; P34981; TRHR cells, calcium flux fluo-8, FDSS agonist mode; activation, % at 2 µM; hit rate 0.18% among 360,000; AID 493084; in the data active = activation above about 30%
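Agonist-mode FDSS calcium read (Ex 480/Em 530, 1 s cycles) in 1536-well TRHR cells with fluo-8 dye, after 10-cycle baseline and 23 nL compound addition; TRH at EC20 (10 nM final) added afterwards for the enhancer phase.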
TRPV1 PAM: potentiators of human vanilloid receptor 1 (TRPV1); Q8NER1; TRPV1-expressing cells, Fluo-8 calcium influx, capsaicin EC20 potentiation; potentiation, % at 8.33 µM; hit rate 0.02% among 320,000; AID 540277; in the data active = potentiation above about 80%; inconclusive = between about 30% and that limit
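TRPV1-expressing cells were cultured overnight at 35.5C and loaded with Fluo-8 calcium dye for 40 to 90 min at room temperature. After a 10 s baseline, compound was added and calcium influx was read kinetically for 3 min (ex 480/em 520 nm).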
TRPV1 agonist: human TRPV1 agonism. Q8NER1. TRPV1-expressing cells, Fluo-8 calcium influx, agonist mode. activation, % at 8.33 µM. hit rate 0.19% among 320,000; in the data active = activation above about 80%; inconclusive = between about 30% and that limit
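Cells expressing TRPV1 were dye-loaded with Fluo-8 and read kinetically: 10 s baseline, 3 min after compound (agonist portion), then 2 min after EC20 capsaicin (allosteric enhancer portion). Calcium-bound dye fluorescence at 480/520 nm.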
TRPML1 blocker: human mucolipin-1 channel inhibition. Q9GZU1. TRPML1-inducible cells, Ca2+ dye fluorescence, FDSS; hits give low values; inhibition of EC80 agonist-evoked calcium signal. activity change, negative = inhibition, % (test concentration not listed). hit rate 0.02% among 390,000. AID 624415; in the data active = activity change below about -50%; inconclusive = between about -30% and that limit;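 note: stimulus is agonist 54-4 at its EC80 concentration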
Target sequence (Q9GZU1 whole entry, looked up): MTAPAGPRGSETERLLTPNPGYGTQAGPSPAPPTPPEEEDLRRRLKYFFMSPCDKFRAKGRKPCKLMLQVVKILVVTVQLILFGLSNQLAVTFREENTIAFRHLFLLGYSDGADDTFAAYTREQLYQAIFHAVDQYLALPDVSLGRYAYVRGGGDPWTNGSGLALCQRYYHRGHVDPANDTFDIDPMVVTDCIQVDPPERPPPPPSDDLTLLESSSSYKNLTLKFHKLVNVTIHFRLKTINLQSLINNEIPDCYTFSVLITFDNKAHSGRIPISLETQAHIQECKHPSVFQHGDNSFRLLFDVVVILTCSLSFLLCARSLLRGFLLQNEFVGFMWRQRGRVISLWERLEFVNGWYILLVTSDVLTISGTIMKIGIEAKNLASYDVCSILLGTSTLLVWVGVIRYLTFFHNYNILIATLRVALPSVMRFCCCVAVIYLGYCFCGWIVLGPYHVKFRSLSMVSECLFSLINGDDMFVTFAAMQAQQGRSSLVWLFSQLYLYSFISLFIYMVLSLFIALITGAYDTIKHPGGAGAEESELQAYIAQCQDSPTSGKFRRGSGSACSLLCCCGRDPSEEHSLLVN
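Calcium fluorescence in TRPML1-DL cells induced overnight with Tet: a 110 s read after compound pin addition, then a 110 s antagonist read after challenge with 54-4 at 4 uM final (EC80).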
TRPML1 ag: agonists of human TRPML1 channel | activation, % (test concentration not listed) | hit rate 0.12% among 410,000 | TRPML1-expressing cells, Ca2+ dye fluorescence, FDSS; in the data active = activation above about 50%; inconclusive = mostly about 30% to 49%
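Calcium fluorescence on an FDSS kinetic reader gave the read-out. Tet-induced TRPML1-DL cells were plated overnight, dye-loaded (Ca8 with quencher, 45-90 min, room temperature, dark), then read 110 s after compound addition, and again 110 s after 4uM final 54-4 (EC80).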
TRHR enhancer-1: allosterically enhances the human TRH receptor | TRHR cells, fluo-8 calcium fluorescence, EC20 TRH enhancement | enhancement, % at 2 µM | hit rate 0.66% among 360,000 | AID 493056; in the data active = enhancement above about 30%
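Enhancer read-out: after compound pinning and an initial kinetic agonist-mode read, an EC20 of TRH (10 nM final) was injected and fluo-8 calcium signal (Ex 480/Em 530) followed at 1 s/cycle for 100 cycles in TRHR-expressing cells.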
TRHR enhancer-2: human TRH receptor allosteric enhancement confirmation; shares compounds with TRHR enhancer-1; TRH receptor cell assay, enhancer confirmation qHTS; activity change, negative = inhibition, % at 46.1 µM; 970 tested, under 10 active;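 note: compound effect scored on response to added TRH at EC20 of 10 nM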
TRHR agonist-2: human TRH receptor agonism confirmation | shares compounds with TRHR enhancer-1 | TRHR-expressing cells, agonist activation read-out | Potency, µM (titrated, usually from 46.1 µM), usual class: activators | hit rate 8% among 970 | AID 493078; note: nearly all actives have a fitted effect of over 75% in size
Numbers stand for hits; - = inactive; ? = inconclusive; . = no result given. Most compounds without a hit are left out; they make up all but 0.99% or so of the library. Unless noted, calls come from the whole dose curve; as a rule, active = well fitted curve in the direction sought with a large enough effect; inconclusive = small, poorly fitted or top-dose-only effect, or another doubt; inactive = no such curve, though single readings can be large; an effect the other way counts as inactive or inconclusive.

SMILES	TRHR agonist-1	TRPV1 PAM	TRPV1 agonist	TRPML1 blocker	TRPML1 ag	TRHR enhancer-1	TRHR enhancer-2	TRHR agonist-2
Nc1cccc(-c2nnc3n2CCCCC3)c1	-	-	-	-	-	-	.	.
CC(C)(C)c1ccc(OCCC(=O)Nc2cccc(S(=O)(=O)N3CCOCC3)c2)cc1	-	-	-	-	-	44	-	-
C=C(C)c1cccc(C(C)(C)NC(=O)Nc2cc(C)ccn2)c1	-	-	-	-	-	46	-	-
Cc1cc(C)nc(NN2C(=O)/C(=C/c3ccc(O)cc3)SC2=S)n1	35.8	-	-	-	-	-	-	20.6µM
COc1ccc(N(CC(=O)NN=C2CCN(C)CC2)S(=O)(=O)c2ccccc2)c(OC)c1	-	-	-	-	-	41	-	-
Cc1nn(C)c(C(=O)NC(=S)Nc2ccccc2Br)c1Cl	75	-	-	-	-	-	-	13µM
O=C1CN(C(=O)COc2ncnc3ccccc23)c2ccccc2N1	-	-	-	-	-	-	.	.
CC1(c2ccccc2)NC(=O)N(CCOc2ccccc2)C1=O (stereo not given)	-	-	-	-	-	-	.	.
O=c1cc(-c2ccccc2)oc2cc(O)ccc12	.	.	.	-	-	.	.	.
Cc1cccc(Cn2cnc3c(cnn3C(C)(C)C)c2=O)c1F	.	.	.	-	-	.	.	.
N#CNC(=Nc1cccc(C(F)(F)F)c1)SCc1ccc(C(=O)O)cc1	-	-	-	-	-	46	-	-
O=C(N/N=C/c1c(O)ccc2ccccc12)c1ccc(Br)o1	51	-	?	-	-	-	-	18µM
CCCn1c(N)c(C(=O)CSc2nncs2)c(=O)[nH]c1=O	-	-	-	-	-	41	-	-
CC1CCCN(S(=O)(=O)c2ccc(NC(=O)CCN3C(=O)c4ccccc4C3=O)cc2)C1 (stereo not given)	38	-	-	-	-	-	-	-
N#Cc1nc(Nc2cccc([N+](=O)[O-])c2)nc(NC2CCCC2)n1	-	.	.	.	.	-	.	.
CN(C)c1ccc(N=Cc2ccncc2)cc1	.	.	.	.	-	.	.	.
COc1ccc(-n2c(SCc3nc(-c4ccc(C)cc4)no3)nnc2-c2ccccc2)cc1	-	.	.	-	-	-	.	.
COc1ccc2c(C#N)c3ccccn3c2c1	-	-	-	-	-	47.2	-	?
CCOC(=O)N1CC(C)N(/[N+]([O-])=N/Oc2ccc([N+](=O)[O-])cc2[N+](=O)[O-])CC1C (stereo not given)	.	.	.	-	-	.	.	.
CN(C)c1ccc(/C=C/C=C2/C=Cc3ccccc32)cc1	.	.	.	.	-	.	.	.
CC(=O)C[n+]1cccc(Br)c1	.	.	.	.	-	.	.	.
Cc1cc2c(s1)c1cnn(Cc3ccc(C#N)cc3)c(=O)c1n2C	-	.	.	.	.	-	.	.
COc1cc(F)cc(F)c1[S+](=O)([O-])N1CCN([S+](=O)([O-])c2ccc3c(c2)OCCO3)CC1	-	.	.	.	.	-	.	.
Cc1ccc(S(=O)(=O)N2CCN(c3nc(-c4cccs4)cc4ccccc34)CC2)cc1	.	.	.	.	-	.	.	.
COc1ccc(CCNc2oc(-c3ccccc3OC)nc2C#N)cc1OC	-	-	-	-	-	43.3	?	-
SMILES	TRHR agonist-1	TRPV1 PAM	TRPV1 agonist	TRPML1 blocker	TRPML1 ag	TRHR enhancer-1	TRHR enhancer-2	TRHR agonist-2
COc1ccc(Cl)cc1C(=O)Nc1ccc(CN2CCCCC2)cc1	-	-	-	-	-	64	-	-
COc1ccc(N2CCN(C(=O)COC(=O)Cc3ccc(F)cc3)CC2)cc1	-	-	-	-	-	-	.	.
O=C(Nc1ccc(C(=O)N2CCCCC2)cc1)c1ccc(Br)cc1	-	-	-	-	-	-	.	.
Clc1ccc(-c2nn3c(-c4cc(-c5ccccc5)n[nH]4)nnc3s2)cc1	.	.	.	.	-	.	.	.
NC(=O)c1c(NC(=O)CN2CCOCC2)sc2c1CCC2	-	-	-	-	-	66	-	-
COc1ccc2nc3ccccc3nc2c1	-	-	-	.	.	49	-	-
CC1(C)CC(=O)C(C=Nc2ccc(C(=O)c3ccccc3)cc2N=CC2=C(O)CC(C)(C)CC2=O)=C(O)C1	-	-	-	-	-	-	-	-
Cc1ccc(CNC(=O)c2cccc3c2C(=O)c2ccc(N4CCCCC4)cc2S3(=O)=O)cc1	36	-	-	-	50	-	-	21µM
COC(=O)c1nnn(-c2nc(N(C)C)nc(N(C)C)n2)c1C	-	?	-	-	-	57	-	-
COc1cccc(NC(=O)c2ccccc2OCC(=O)Nc2ccc(Br)cc2)c1	.	.	.	.	-	.	.	.
S=C(Nc1ccc(Br)cc1)N1CCCC1	-	-	-	-	-	41	-	-
COc1ccc(C(CNC(=O)c2ccco2)N2CCOCC2)cc1 (stereo not given)	-	-	-	-	-	-	.	.
O=C(COC(=O)c1ccccc1Oc1ccccc1)Nc1ccc(Br)cc1	.	.	.	.	-	.	.	.
CCN(CC)C(=O)C1c2ccccc2Oc2ccccc21	-	-	-	-	-	46	-	-
CCOc1ccc(C(=O)Nc2c3c(nn2-c2ccc(C)cc2)CS(=O)C3)cc1OCC (stereo not given)	-	-	-	-	-	42	-	-
CCN(CC)c1ccc2cc(NC(=O)CCC(=O)O)c(=O)oc2c1	-	-	-	-	?	-	-	20.6µM
CCCOC(=O)N1CCN(/[N+]([O-])=N/Oc2ccc([N+](=O)[O-])cc2[N+](=O)[O-])CC1	.	.	.	-	-	.	.	.
CC[n+]1ccnc2ccccc21	.	.	.	.	-	.	.	.
Brc1cccc[n+]1Cc1ccccc1C[n+]1ccccc1Br	.	.	.	.	-	.	.	.
CCCc1c(O)c2ccccc2[nH]c1=O	-	-	-	-	-	-	.	.
Cc1ccc(-c2csc3ncnc(Sc4nnnn4C4CC4)c23)cc1	.	.	.	.	-	.	.	.
Cc1cc(C)cc(N2Cc3ccccc3C2)c1	-	-	-	-	-	-	.	.
O=C(COc1ccccc1C(=O)Nc1ccccc1)Nc1ccc(Br)cc1	.	.	.	.	-	.	.	.
CCCC1CCC(C(=O)Nn2c(C)nc3ccccc3c2=O)CC1 (stereo not given)	-	-	?	-	-	45	-	-
O=C(Cc1ccccc1)Nc1ccccc1C(=O)N1CCCCC1	-	-	-	-	-	-	.	.
COc1ccccc1C(=O)N1CCN(Cc2cn[nH]c2-c2ccc(F)cc2F)CC1	-	-	-	-	-	57	-	-
COCCNC(=S)N/N=C/c1ccc(-c2ccc([N+](=O)[O-])cc2)o1	34	-	-	-	-	-	-	10µM
O=C(Nc1cccnc1)c1ccc(F)cc1	-	-	-	-	-	-	.	.
COC(=O)c1ccc(/C=C/c2nc3ccccc3c(=O)[nH]2)cc1	38	-	-	-	-	-	-	-
COCCN1CCN(Cc2cn(C)nc2-c2ccc(Oc3ccccc3)cc2)CC1	-	-	-	-	-	44	-	-

High-throughput results: PubChem, National Center for Advancing Translational Sciences (NCATS)
